Gal4-VP16 FLuc = Gal4-VP16 reporter inhibition counter-screen | Drosophila S2 Gal4-VP16 UAS-luciferase, luminescence, 20 h | Potency, µM (top dose mostly 53.6 µM), inactives show top-dose activity, negative = inhibition, usual class: inhibitors | hit rate 3.5% among 310,000;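 further: Gal4-VP16 expression switched on by copper sulfate through the metallothionein promoter; potency means the concentration at half of the fitted maximal effect; on the % scale 0 is the no-effect control and ±100 the full control effect; nearly all actives have a fitted effect of over 50% in size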
Six1-Eya2 inh = Six1/Eya2 interaction inhibition | Q15475+O00167 | AlphaScreen GST-Six1/His-Eya2 binding, biochemical; active compounds read low | activity change, % (no concentration beside the values) | hit rate 0.56% among 360,000 | AID 651725; in the data active means activity change below about -65%; inconclusive means mostly about -30% to -63%; further: on the % scale 0 is the no-effect control and ±100 the full control effect
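Compounds are tested against tagged Six1 and Eya2 proteins bridged by glutathione donor and nickel acceptor beads; after a one-hour incubation at 37 °C without light, AlphaScreen emission is recorded.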
CtBP-E1A inh = blocks the CtBP interaction with E1A; hit rate 0.49% among 340,000; AlphaScreen GST-E1A/His-CtBP binding, 1536-well; active compounds read low; activity change, % (test concentration not listed); in the data active means activity change below about -65%; inconclusive means mostly about -30% to -63%; further: on the % scale 0 is the no-effect control and ±100 the full control effect
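In 5 uL wells, 23 nL compound meets equimolar GST-E1A and His-CtBP (5X stock 125 nM each) for 2 h, 37 °C. Beads (5X, 50 ug/mL) then 1 h, 37 °C, dark.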
CBFb RUNX1 block = blocks binding between human CBF-beta and RUNX1 | Q01196+Q13951 | AlphaScreen CBFb-His/RUNX1-biotin binding, biochemical | Potency, µM (highest dose often 59.8 µM), for inactives: at the highest dose activity, negative = inhibition, actives largely listed as inhibitors | 230,000 tested, under 10 active | AID 1477; further: % of control where 0% means no effect
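Inhibition was taken as any reduction in AlphaScreen signal from the CBF-beta–RUNX1 pair (His and biotin tags, 30 nM each), measured after compound (15 min) and bead (90 min) incubations at room temperature.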
RORg inh = inhibitors of mouse ROR gamma transcriptional activity; Potency, µM (highest dose often 53.6 µM), without a hit: top-dose activity change, negative = inhibition, most hits filed as inhibitors; hit rate 5.4% among 310,000; P51450; Drosophila S2 Gal4-RORgamma UAS-luciferase reporter, 20 h; further: potency means the concentration at half of the fitted maximal effect; on the % scale 0 is the no-effect control and ±100 the full control effect; nearly all actives have a fitted effect of over 60% in size
Target sequence (P51450 whole entry, looked up, the tested form may be a part): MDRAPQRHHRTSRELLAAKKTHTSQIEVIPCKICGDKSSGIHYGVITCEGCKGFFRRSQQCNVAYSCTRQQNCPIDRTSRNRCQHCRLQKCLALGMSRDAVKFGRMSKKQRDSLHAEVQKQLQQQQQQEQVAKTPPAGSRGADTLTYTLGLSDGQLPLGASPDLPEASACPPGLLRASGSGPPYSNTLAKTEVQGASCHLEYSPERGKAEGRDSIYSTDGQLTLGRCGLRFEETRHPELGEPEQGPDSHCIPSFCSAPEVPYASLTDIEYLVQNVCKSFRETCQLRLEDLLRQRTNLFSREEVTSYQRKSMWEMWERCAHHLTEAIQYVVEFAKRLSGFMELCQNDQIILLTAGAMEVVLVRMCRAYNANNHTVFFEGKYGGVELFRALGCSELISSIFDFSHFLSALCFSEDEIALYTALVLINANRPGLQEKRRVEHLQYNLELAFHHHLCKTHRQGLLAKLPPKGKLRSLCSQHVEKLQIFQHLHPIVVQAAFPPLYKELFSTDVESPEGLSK
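Luminescence from a UAS-regulated Photinus luciferase reporter in stably transfected Drosophila Schneider cells is measured; decreased signal marks ROR gamma inhibition. Fusion expression is induced by 700 uM copper sulfate for 20 hr.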
MBNL1-CUG inh = MBNL1-poly(CUG) RNA binding inhibition. TR-FRET MBNL1-His/biotin-(CUG)12 binding, 665/545 ratio. hit rate 0.036% among 280,000. Potency, µM (series often up to 57.5 µM), inactives show at the highest dose activity change, negative = inhibition, usual class: inhibitors. AID 2675; active means well fitted inhibition curve with a large enough effect in the signal ratio, with a control signal flat, not every such curve was filed as active; inconclusive means small, poorly fitted or top-dose-only effect, or effect the other way, or a change in a side signal; inactive means no such curve, though single readings can be large or run the other way; the % refers to the signal ratio; further: potency means the concentration at half of the fitted maximal effect; on the % scale 0 is the no-effect control and ±100 the full control effect
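TR-FRET readout: Ex 340 nm, 665/545 nm emission ratio, normalized to buffer-only (basal) and MBNL1-(CUG)12 controls. Complex of MBNL1-His with Biotin-(CUG)12, compounds 92 nM–58 uM, incubated 60 min at room temperature.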
Numbers without * were called inactive; [ ] = dose if it differs, or a comment. Most compounds without a hit are left out; they make up all but 5.5% or so of the library. Unless noted, the call rests on the fitted dose curve; in most records, active means well fitted curve in the direction sought with a large enough effect; inconclusive means small, poorly fitted or top-dose-only effect, or another doubt; inactive means no such curve, though single readings can be large; an effect the other way counts as inactive or inconclusive.

Results for COc1cccc(CNC(=S)Nc2ccc(Cl)cc2C)c1 ?
Gal4-VP16 FLuc: 6.3µM*; Six1-Eya2 inh: -11; CtBP-E1A inh: 1; RORg inh: 6.3µM*; MBNL1-CUG inh: 1%

What do the screens show for `Cc1ccccc1Sc1ncnc2onc(C)c12`?
Gal4-VP16 FLuc: inconclusive; Six1-Eya2 inh: 13; CtBP-E1A inh: 0; CBFb RUNX1 block: -3%; RORg inh: 7.1µM*; MBNL1-CUG inh: -2%

How did O=S(=O)(CC(CN1CCCC1)N1CCCC1)c1ccc2ccccc2c1 (centres undefined) do in these assays?
Gal4-VP16 FLuc: 11µM*; Six1-Eya2 inh: -2; CtBP-E1A inh: -4; CBFb RUNX1 block: -6%; RORg inh: inconclusive; MBNL1-CUG inh: 4%

Results for CCCc1cc(=O)oc2cc(C)cc(OC(C)C(=O)NCc3ccncc3)c12 (centres undefined) ?
Gal4-VP16 FLuc: 20%; Six1-Eya2 inh: -3; CtBP-E1A inh: 3; RORg inh: 0%; MBNL1-CUG inh: 0%

Results for Cn1c(=O)c2c(nc(NCc3ccco3)n2C)n(C)c1=O ?
Gal4-VP16 FLuc: 8%; Six1-Eya2 inh: -4; CtBP-E1A inh: 1; CBFb RUNX1 block: -3%; RORg inh: -1%; MBNL1-CUG inh: -6%

Results for S=c1[nH]ncn1NCc1ccc(Cl)cc1Cl ?
Gal4-VP16 FLuc: inconclusive; Six1-Eya2 inh: 6; CtBP-E1A inh: 10; CBFb RUNX1 block: -6%; RORg inh: 6.3µM*; MBNL1-CUG inh: 3%

How did CC(=O)c1sc(Nc2nc3ccc(F)cc3s2)nc1C do in these assays?
Gal4-VP16 FLuc: 11µM*; Six1-Eya2 inh: 4; CtBP-E1A inh: 7; CBFb RUNX1 block: 22%; RORg inh: 3.2µM*; MBNL1-CUG inh: 30%

How did O=C(c1ccccc1)N1CCN(c2nc3ccc([N+](=O)[O-])cc3s2)CC1 do in these assays?
Gal4-VP16 FLuc: 8.9µM*; Six1-Eya2 inh: -10; CBFb RUNX1 block: 1%; RORg inh: inconclusive; MBNL1-CUG inh: inconclusive

What do the screens show for `O=C(Nc1nc2c(cc3c4c(cccc42)CC3)s1)c1ccccc1Cl`?
Gal4-VP16 FLuc: -26%; Six1-Eya2 inh: 19; CtBP-E1A inh: 13; CBFb RUNX1 block: 18%; RORg inh: 5µM*; MBNL1-CUG inh: -10%

How did CCN1C(=O)[C@H]2[C@@H](c3ccc(C(F)(F)F)cc3)N[C@]3(CCCN(CC4CCCCC4)C3=O)[C@H]2C1=O do in these assays?
Six1-Eya2 inh: -3; CtBP-E1A inh: -1

What do the screens show for `COc1cc2c(cc1OC)CN(c1ccc([N+](=O)[O-])cc1C#N)CC2`?
Gal4-VP16 FLuc: 22%; Six1-Eya2 inh: -20; CtBP-E1A inh: -30; CBFb RUNX1 block: -25%; RORg inh: 16%

Results for Cc1cc(C)c(NC(=S)NC(=O)c2c(Cl)c(C)nn2C)c([N+](=O)[O-])c1 ?
Gal4-VP16 FLuc: inconclusive; Six1-Eya2 inh: -15; CtBP-E1A inh: 7; CBFb RUNX1 block: -11%; RORg inh: 20µM*; MBNL1-CUG inh: 14%

What do the screens show for `Cc1ccc(S(=O)(=O)Nc2nc(C)c(C)s2)cc1`?
Gal4-VP16 FLuc: -4%; Six1-Eya2 inh: 1; CtBP-E1A inh: -2; RORg inh: 12%; MBNL1-CUG inh: -4%

How did CC(OC(=O)Cc1n[nH]c(=O)c2ccccc12)C(=O)Nc1ccc(F)cc1Cl (centres undefined) do in these assays?
Six1-Eya2 inh: 4; CtBP-E1A inh: 8

Results for CCN(CC)c1ccc(/C=N/NC(=O)Cc2ccc(OC)c(OC)c2)cc1 ?
Gal4-VP16 FLuc: 11%; Six1-Eya2 inh: -14; CtBP-E1A inh: -17; CBFb RUNX1 block: -12%; RORg inh: 17%; MBNL1-CUG inh: inconclusive

Results for O=C(C1=NOC2(C1)C(=O)Nc1ccccc12)N1CCCC1 (centres undefined) ?
Six1-Eya2 inh: 1; CtBP-E1A inh: 7

Results for CCCCCNC(=O)C(C1CC1)n1c(=O)c(-c2cc3ccccc3[nH]2)nc2ccccc21 (centres undefined) ?
Six1-Eya2 inh: 71; CtBP-E1A inh: 0

What do the screens show for `N#CC(=C1C=CC(=NO)C(Cl)=C1)c1ccccc1`?
Six1-Eya2 inh: -3; CtBP-E1A inh: -1

How did Nc1cccc2c1C(=O)N(CCOc1ccccc1F)C2=O do in these assays?
Gal4-VP16 FLuc: inconclusive; Six1-Eya2 inh: 38; CtBP-E1A inh: 37; RORg inh: 8.9µM*; MBNL1-CUG inh: inconclusive

Results for Cc1cccc(N2CCN(C(=O)CCC(=O)N3CC(C)Oc4ccccc43)CC2)c1C (centres undefined) ?
Gal4-VP16 FLuc: -1%; Six1-Eya2 inh: -2; CtBP-E1A inh: 0; RORg inh: inconclusive; MBNL1-CUG inh: 1%

What do the screens show for `O=S(=O)(NCc1ccccn1)c1ccc(Cl)c(C(F)(F)F)c1`?
Gal4-VP16 FLuc: inconclusive; Six1-Eya2 inh: -5; CtBP-E1A inh: 7; CBFb RUNX1 block: 6%; RORg inh: 7.1µM*; MBNL1-CUG inh: -8%

How did CCc1ccc(CNC(=O)C2Cc3cc(S(=O)(=O)N4CCCC4)ccc3N2C(C)=O)cc1 (centres undefined) do in these assays?
Gal4-VP16 FLuc: 5%; Six1-Eya2 inh: 0; CtBP-E1A inh: -5; RORg inh: 38%; MBNL1-CUG inh: -1%

How did Cn1c(CSc2nc3ccccc3n2C)nc2ccccc21 do in these assays?
Gal4-VP16 FLuc: -23%; Six1-Eya2 inh: -1; CtBP-E1A inh: -1; CBFb RUNX1 block: -1%; RORg inh: 10µM*; MBNL1-CUG inh: 2%

Results for S=C(NCC1CC1)N/N=C/c1ccccc1Cl ?
Gal4-VP16 FLuc: inconclusive; Six1-Eya2 inh: -2; CtBP-E1A inh: -1; CBFb RUNX1 block: -1%; RORg inh: 5.6µM*; MBNL1-CUG inh: -4%

What do the screens show for `C=CCn1c(SCC(=O)NNC(=O)Nc2ccc(C)cc2)nnc1-c1ccccc1`?
Gal4-VP16 FLuc: 4%; Six1-Eya2 inh: 6; CBFb RUNX1 block: 1%; RORg inh: 14%; MBNL1-CUG inh: -10%

Results for CN(C(=O)CN(c1ccccc1)S(=O)(=O)c1ccc(F)cc1)C1CCS(=O)(=O)C1 (centres undefined) ?
Gal4-VP16 FLuc: -1%; Six1-Eya2 inh: 4; CBFb RUNX1 block: 1%; RORg inh: -2%; MBNL1-CUG inh: -8%

What do the screens show for `CC(C)c1ccc(CN(C)C(=O)c2ccc(S(=O)(=O)NCc3ccco3)cc2)cc1`?
Six1-Eya2 inh: -9
